# Test results reported in PubChem BioAssay (EPA / NIEHS).
# Activity calls are given as the source filed them. The calls were made as follows: active = hit-call score of the fitted dose curve at least 0.9, where 1 is the maximum; inactive = score below 0.9.
# Key:
# [1] = APR_HepG2_CellCycleArrest_24hr: Apredica 24-hour HepG2 Assay for Cell Cycle Arrest (AID 2282905); conditions: imaging, actives raise or lower the signal;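 also: cell cycle arrest scored as ratio of 2N to 4N nuclear DNA content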
# Procedure, shortened: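 Readout: Hoechst 33342 nuclear DNA content by high-content fluorescent imaging, six images/well, 20x. Human HepG2 liver cells, 24 hr compound exposure, 0.39–200 uM, final DMSO 0.5% v/v. Gain or loss fitted relative to DMSO baseline.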
# [2] = APR_HepG2_NuclearSize_24hr: Apredica 24-hour HepG2 Assay for Nuclear Size (AID 2282907); conditions: high-content imaging, actives raise or lower the signal
# Procedure, shortened: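 Read-out: nuclear diameter from Hoechst 33342 (2 ug/mL) imaging of fixed HepG2 cells, 20x, six fields/well. Compounds ran at 0.39–200 uM for 24 hr, 0.5% DMSO final. Gain or loss was fitted bidirectionally relative to the DMSO baseline.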
# [3] = APR_HepG2_CellLoss_24hr: Apredica 24-hour HepG2 Assay for Cell Loss (AID 2282908); conditions: high-content imaging;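 as to AC50: fit in both directions so a hit may be cell loss or gain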
# Procedure, shortened: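 Read-out: Hoechst 33342-stained nuclei counted by automated fluorescence imaging after formaldehyde fixation and Triton permeabilization. Ten concentrations, 0.39 to 200 uM, duplicate wells, 0.5% DMSO final. Gain or loss of signal fitted relative to DMSO baseline.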
# [4] = APR_HepG2_MicrotubuleCSK_24hr: Apredica 24-hour HepG2 Assay for Microtubule CSK Stabilty (AID 2282909); conditions: HepG2 microtubule cytoskeleton imaging, actives raise or lower the signal
# Procedure, shortened: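 Read-out: alpha-tubulin immunofluorescence intensity by automated high-content imaging of fixed HepG2 cells after 24 h compound treatment. Ten concentrations, 0.39 to 200 uM, in duplicate; DMSO 0.5% v/v. Taxol positive control; DMSO-normalized bidirectional curve fitting.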
# [5] = APR_HepG2_MitoticArrest_24hr: Apredica 24-hour HepG2 Assay for Mitotic Arrest (AID 2282910); conditions: high-content imaging, actives raise or lower the signal
# Procedure, shortened: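 HepG2, 24 hr dosing, 0.39–200 uM, 0.5% DMSO final. Formaldehyde-fixed, Triton-permeabilised, anti-phospho-histone H3 plus Hoechst. ArrayScan imaging at 20x; bidirectional fit vs DMSO baseline.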
# [6] = APR_HepG2_MitoMembPot_24hr: Apredica 24-hour HepG2 Assay for Mitochondrial Membrane Potential (AID 2282911); conditions: imaging, actives raise or lower the signal
# Procedure, shortened: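 Mitochondrial dye uptake (MitoTracker Red CMXRos, 250 nM, 30 min pre-fixation) in HepG2 after 24 hr compound exposure, 0.39–200 uM; ArrayScan images at 20x, activity fitted in both directions relative to DMSO.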
# [7] = APR_HepG2_MitoMass_24hr: Apredica 24-hour HepG2 Assay for Mitochondrial Mass (AID 2282912); conditions: high-content imaging, actives raise or lower the signal
# Procedure, shortened: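 HepG2, 24 hr dosing, 10 concentrations 0.39–200 uM in duplicate, DMSO 0.5% final. MitoTracker Red CMXRos 250 nM, 30 min pre-fix; 3.7% formaldehyde fix. Imaging-based fluorescence intensity; gain/loss fit vs DMSO baseline.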
# [8] = APR_HepG2_CellCycleArrest_72hr: Apredica 72-hour HepG2 Assay for Cell Cycle Arrest (AID 2282914); conditions: high-content imaging, actives raise or lower the signal
# Procedure, shortened: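 Using multiplexed high-content imaging, HepG2 nuclei stained with Hoechst 33342 (2 ug/mL) were analysed for DNA content after fixation and permeabilization. Treatment lasted 72 hr across 0.39–200 uM in duplicate with final DMSO 0.5% v/v; DMSO served as negative control.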
# [9] = APR_HepG2_CellLoss_72hr: Apredica 72-hour HepG2 Assay for Cell Loss (AID 2282915); conditions: high-content imaging
# Procedure, shortened: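 HepG2 cells exposed 72 h to compound at 0.39–200 uM (10 concentrations, duplicate) in 0.5% DMSO. Fixed with 3.7% formaldehyde and Hoechst 33342-stained. Imaged at 20x; nuclear count gives cell number, fitted bidirectionally versus DMSO.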
# [10] = APR_HepG2_p53Act_24hr: Apredica 24-hour HepG2 Assay for p53 Activation (AID 2282913); conditions: high-content imaging, actives raise or lower the signal;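 also: p53 protein immunofluorescence averaged per cell in HepG2 with Hoechst nuclei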
# Procedure, shortened: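 Following 24 hr dosing of HepG2 at 0.39–200 uM, the cells undergo formaldehyde fixation, Triton permeabilization and multiplexed antibody labeling that includes p53 (Cy5). Signal from the imaging is referenced to DMSO solvent controls.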
smiles,measurement,setting,value
NC=O,outcome,[1],inactive
same,outcome,[2],inactive
same,outcome,[3],inactive
same,outcome,[4],inactive
same,outcome,[5],inactive
same,outcome,[6],inactive
same,outcome,[7],inactive
same,outcome,[8],inactive
same,outcome,[9],inactive
CC(C)c1cccc(C(C)C)c1NC(=O)NS(=O)(=O)c1cc(C(C)(C)O)co1,outcome,[1],inactive
same,outcome,[2],inactive
same,outcome,[3],inactive
same,outcome,[4],inactive
same,outcome,[6],inactive
same,outcome,[7],inactive
same,outcome,[10],inactive
same,outcome,[8],inactive
same,outcome,[9],inactive
Cc1occc(=O)c1O,outcome,[1],inactive
same,outcome,[2],inactive
same,outcome,[3],inactive
same,outcome,[4],inactive
same,outcome,[5],inactive
same,outcome,[6],inactive
same,outcome,[7],inactive
same,outcome,[8],inactive
same,outcome,[9],inactive
CCCCCCCCCCCCCCCCO,outcome,[1],inactive
same,outcome,[2],inactive
same,outcome,[4],inactive
same,outcome,[5],inactive
same,outcome,[6],inactive
same,outcome,[7],inactive
same,outcome,[8],inactive
same,outcome,[9],inactive
CCCCC(CC)CO (stereo not given),outcome,[1],inactive
same,outcome,[2],inactive
same,outcome,[4],inactive
same,outcome,[6],inactive
same,outcome,[7],inactive
same,outcome,[10],inactive
same,outcome,[8],inactive
same,outcome,[9],inactive
CC(C)c1cccc(C(C)C)c1,outcome,[1],inactive
same,outcome,[2],inactive
same,outcome,[3],inactive
same,outcome,[4],inactive
same,outcome,[6],inactive
same,outcome,[7],inactive
same,outcome,[8],inactive
same,outcome,[9],inactive
CCCCC(CC)COC(=O)CCCCCCCC(=O)OCC(CC)CCCC (stereo not given),outcome,[1],inactive
same,outcome,[2],inactive
same,outcome,[3],inactive
same,outcome,[4],inactive
same,outcome,[6],inactive
same,outcome,[7],inactive
same,outcome,[10],inactive
same,outcome,[8],inactive
same,outcome,[9],inactive
CC(C)COC(=O)CCCCC(=O)OCC(C)C,outcome,[1],inactive
same,outcome,[2],inactive
same,outcome,[4],inactive
same,outcome,[5],inactive
same,outcome,[6],inactive
same,outcome,[7],inactive
same,outcome,[8],inactive
same,outcome,[9],inactive
O=C1O[C@H]([C@H](O)CO)C(O)=C1O,outcome,[1],inactive
same,outcome,[2],inactive
same,outcome,[3],inactive
same,outcome,[4],inactive
same,outcome,[6],inactive
same,outcome,[7],inactive
same,outcome,[10],inactive
same,outcome,[8],inactive
same,outcome,[9],inactive
CC1=C(C)S(=O)(=O)CCS1(=O)=O,outcome,[1],inactive
same,outcome,[2],inactive
same,outcome,[3],inactive
same,outcome,[4],inactive
same,outcome,[5],inactive
same,outcome,[6],inactive
same,outcome,[7],inactive
same,outcome,[10],inactive
same,AC50,[8],42.8 µM (active)
same,AC50,[9],37.4 µM (active)
CCCCC(CC)COP(=O)(OCC(CC)CCCC)OCC(CC)CCCC (stereo not given),outcome,[1],inactive
same,outcome,[2],inactive
same,outcome,[4],inactive
same,outcome,[6],inactive
same,outcome,[7],inactive
same,AC50,[10],71.1 µM (active)
same,outcome,[8],inactive
same,AC50,[9],37.3 µM (active)
CN(C)CCCN(C)CCCN(C)C,outcome,[1],inactive
same,outcome,[2],inactive
same,outcome,[4],inactive
same,outcome,[5],inactive
same,outcome,[6],inactive
same,outcome,[7],inactive
same,outcome,[10],inactive
same,outcome,[8],inactive
same,outcome,[9],inactive
Cc1cn([C@H]2C=C[C@@H](CO)O2)c(=O)[nH]c1=O,outcome,[1],inactive
same,outcome,[2],inactive
same,outcome,[4],inactive
same,outcome,[5],inactive
same,outcome,[6],inactive
same,outcome,[7],inactive
same,outcome,[8],inactive
same,outcome,[9],inactive
O=C1CCCCC1,outcome,[1],inactive
same,outcome,[2],inactive
same,outcome,[3],inactive
same,outcome,[4],inactive
same,outcome,[6],inactive
same,outcome,[7],inactive
same,outcome,[8],inactive
same,outcome,[9],inactive
COc1ccc(C(=O)Nc2nc3ccccc3c(NCc3ccccc3)c2C#N)cc1,outcome,[1],inactive
same,outcome,[2],inactive
same,AC50,[3],119 µM (active)
same,outcome,[4],inactive
same,AC50,[6],43.4 µM (active)
same,AC50,[7],159 µM (active)
same,AC50,[10],160 µM (active)
same,outcome,[8],inactive
same,AC50,[9],45.3 µM (active)
O=[Si]=O,outcome,[1],inactive
same,outcome,[2],inactive
same,outcome,[3],inactive
same,outcome,[4],inactive
same,outcome,[5],inactive
same,outcome,[6],inactive
same,outcome,[7],inactive
same,outcome,[10],inactive
same,outcome,[8],inactive
same,AC50,[9],61.4 µM (active)
CO[C@@H]1COCC[C@@H]1N[C@@H]1CC[C@@](C(=O)N2CCc3ncc(C(F)(F)F)cc3C2)(C(C)C)C1,outcome,[1],inactive
same,outcome,[2],inactive
same,outcome,[3],inactive
same,outcome,[4],inactive
same,outcome,[5],inactive
same,outcome,[6],inactive
same,outcome,[7],inactive
same,outcome,[10],inactive
same,outcome,[8],inactive
same,outcome,[9],inactive
CC(=O)OC1CC(C)OC(C)O1 (stereo not given),outcome,[1],inactive
same,outcome,[2],inactive
same,outcome,[3],inactive
same,outcome,[4],inactive
same,outcome,[5],inactive
same,outcome,[6],inactive
same,outcome,[7],inactive
same,outcome,[8],inactive
same,outcome,[9],inactive
Cc1c(C)c2c(c(C)c1O)CCC(C)(COc1ccc(CC3SC(=O)NC3=O)cc1)O2 (stereo not given),AC50,[1],75.7 µM (active)
same,outcome,[2],inactive
same,AC50,[3],88.2 µM (active)
same,AC50,[4],122 µM (active)
same,AC50,[6],96.5 µM (active)
same,outcome,[7],inactive
same,outcome,[10],inactive
same,outcome,[8],inactive
same,AC50,[9],83.8 µM (active)
CC(C)NCC(O)c1ccc(O)c(O)c1 (stereo not given),outcome,[1],inactive
same,outcome,[2],inactive
same,outcome,[3],inactive
same,outcome,[4],inactive
same,outcome,[6],inactive
same,outcome,[7],inactive
same,outcome,[8],inactive
same,AC50,[9],91.3 µM (active)
